Each structure is given as a SMILES string. About 83,000 compounds went through this panel and 20% of them were active in at least one assay; those are over-represented in the sample as a whole.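 Method: cells in 96-well plates; compound added at one concentration; 48 h incubation; percent growth measured; values under 10 scored active.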 Unmarked numbers belong to inactive results. Activity calls are given as the source filed them.

Experiment in all cases: NCI-60 one-dose screen, 48 h (100 = growth as untreated, 0 = no growth, -100 = all killed)
The subject of test [1] is HCT-15 colon. The following applies: 10 µM unless noted.
The subject of test [2] is HT29 colon. To be noted: 10 µM unless noted.
For test [3], the system named is SNB-75 CNS. To be noted: 10 µM unless noted.
Test [4] concerns SNB-19 CNS. To be noted: 10 µM unless noted.
The test system of test [5] is U251 CNS. To be noted: 10 µM unless noted.
Test [6] relates to PC-3 prostate. To be noted: 10 µM unless noted.
For test [7], the system named is SK-MEL-5 melanoma. To be noted: 10 µM unless noted.
Test [8] concerns UACC-62 melanoma. The following applies: 10 µM unless noted.
The test system of test [9] is LOX IMVI melanoma. The following applies: 10 µM unless noted.
For test [10], the system named is SK-MEL-28 melanoma. To be noted: 10 µM unless noted.
In test [11] the test system is EKVX NSCLC. The following applies: 10 µM.
Test [12] deals with SN12C renal. The following applies: 10 µM unless noted.
Test [13] deals with UO-31 renal. The following applies: 10 µM unless noted.
Test [14] has as its system TK-10 renal. To be noted: 10 µM unless noted.
The test system of test [15] is ACHN renal. The following applies: 10 µM unless noted.
The test system of test [16] is CAKI-1 renal. To be noted: 10 µM unless noted.
The subject of test [17] is A498 renal. The following applies: 10 µM unless noted.
Test [18] relates to CCRF-CEM leukemia. The following applies: 10 µM.
Test [19] relates to MOLT-4 leukemia. To be noted: 10 µM unless noted.
Test [20] concerns SK-MEL-2 melanoma. The following applies: 10 µM unless noted.

For the compound `O=c1c2c(c3ccccc3n1-c1ccccc1)NC(=S)NC2c1ccc(Cl)cc1` (stereo not given), the growth is 28.6% in test [1]; 41.5% in test [2]; 41% in [3]; 39.7% in test [4]; 32.4% in test [5]; -4.33% (active) in [6]. For the same compound, the growth in test [7] is 1.08% (active); in test [8], 22.4%; in test [9], 8.65% (active); in test [10], 48.2%; in test [11] it was 20%; in test [12], 50.1%. Further, the growth is 47.6% in test [13]; 10.8% in [14]; 52.7% in test [15]; 33.2% in test [16]; 50.6% in test [17]; 7.43% (active) in [18]. The growth in test [19] was 25.4%.

As for `O=[N+]([O-])c1ccc(-c2ncc(-c3ccc(O)cc3O)[nH]2)cc1`, the growth in [1] is 100%; in test [2] it was 123%; in test [3] it was 103%; in test [4] it was 93.3%; in test [5], 103%; in [6], 98%. For the same compound, the growth is 109% in [7]; 95.3% in test [8]; 103% in test [9]; 108% in [10]; 92.4% in test [11]; 101% in test [12]. For the same compound, the growth in test [13] was 102%; in test [14], 124%; in test [15], 106%; in test [17], 101%; in test [18] it was -19.1% (active); in test [19], 99.1%.

Consider `CC[N+](C)(C)N`, for which the growth in [1] is 103%; in test [2], 102%; in [3], 80.5%; in test [4] it was 95.5%; in [5], 101%; in test [6] it was 100%. In addition, the growth in test [7] was 95.4%; in [8], 105%; in test [9], 90.9%; in [10], 94.9%; in [20], 108%; in test [12], 104%. For the same compound, the growth in test [14] was 100%; in [15] it was 110%; in test [16] it was 95.4%; in test [17], 121%; in [19] it was 104%.

In the case of `NC(CSC(c1ccccc1)(c1ccccc1)c1ccccc1)C(=O)NCC(=O)O` (stereo not given), the growth in [1] is 73.2%; in test [2] it was 101%; in test [3], 76.1%; in test [4], 85.7%; in test [5], 38.3%; in test [6], 81.9%. Moreover, the growth in test [7] is 44.3%; in test [8], 62.5%; in test [9] it was 81.4%; in test [10], 63.3%; in test [20], 38.3%; in [12], 70.7%. Moreover, the growth was 84.4% in test [13]; 98.8% in test [14]; 88.4% in test [15]; 65% in [17]; 53.5% in test [18]; 83.7% in test [19].

On to `CCn1cnc(C[C@H](NC(=O)[C@@H](NC(=O)Nc2cc(C(F)(F)F)cc(C(F)(F)F)c2)C(C)C)C(=O)OC)c1`, for which the growth was -78.6% [100 µM] (active) in test [1]; -81% [100 µM] (active) in [2]; -100% [100 µM] (active) in [3]; -90.8% [100 µM] (active) in [4]; -94.3% [100 µM] (active) in test [5]; -91.8% [100 µM] (active) in test [6]. The growth in test [7] is -98% [100 µM] (active); in test [8] it was -94.6% [100 µM] (active); in test [9], -86% [100 µM] (active); in [10], -96% [100 µM] (active); in test [20] it was -86% [100 µM] (active); in [12], -86.8% [100 µM] (active). Besides, the growth in test [13] was -97% [100 µM] (active); in [14], -98.7% [100 µM] (active); in [15], -98.7% [100 µM] (active); in [17], -89.5% [100 µM] (active); in test [19], -54.9% [100 µM] (active).

Consider `CC(O)CCC(C)[N+](=O)[O-]` (stereo not given), for which the growth is 102% in [1]; 113% in test [2]; 83.3% in test [3]; 99.9% in test [4]; 99.2% in test [5]; 102% in [6]. The growth was 102% in test [7]; 95.4% in test [8]; 100% in test [9]; 98.3% in [10]; 109% in [20]; 93.5% in [13]. Besides, the growth in test [14] was 104%; in test [15], 109%; in test [16], 104%; in [17], 105%; in test [18], 102%; in test [19] it was 102%.

Regarding `O=Nc1ccc(O)c2ccccc12`, the growth was 23.6% in test [1]; 1.37% (active) in [2]; -64.5% (active) in test [3]; 57.8% in test [4]; -14% (active) in test [5]; -10.5% (active) in [6]. In addition, the growth was -97.4% (active) in test [7]; 15.8% in test [8]; -1.33% (active) in test [9]; 13.3% in [10]; 32.7% in test [11]; -50.1% (active) in [12]. For the same compound, the growth was 38% in [13]; 5.45% (active) in test [14]; 19.9% in test [15]; 14.1% in test [16]; 118% in test [17]; 59.3% in test [19].

As for `NCCCOc1cc2ccccc2cc1C(=O)Nc1ccc(Cl)cc1OC(=O)c1cc2ccccc2cc1OCCCN`, the growth in test [1] was -82.2% (active); in [2], -94.9% (active); in test [3], -86.5% (active); in test [4], -61.5% (active); in test [5], -93.6% (active); in [6], -93% (active). For the same compound, the growth is -96.1% (active) in test [7]; -71.1% (active) in test [8]; -86.7% (active) in test [9]; -89.3% (active) in test [10]; -53.7% (active) in test [11]; -41.2% (active) in test [12]. The growth in [15] was -96.7% (active); in test [16], -75.7% (active); in [17] it was -96.1% (active); in test [19], -17% (active).

Take `CC(C)CCCCCOC(=O)c1ccccc1SSc1ccccc1C(=O)OCCCCCC(C)C`: the growth is 104% in test [1]; 122% in test [2]; 87.2% in test [3]; 103% in test [4]; 110% in test [5]; 88.6% in test [6]. The growth is 96.2% in [7]; 96.2% in test [8]; 100% in test [9]; 114% in test [10]; 103% in test [11]; 105% in test [12]. In addition, the growth in test [13] was 70.5%; in test [14], 136%; in [15] it was 103%; in [16], 97.3%; in [17], 100%; in [18], 70.9%. Further, the growth in [19] is 72.1%.

The values are drawn from PubChem BioAssay (NCI).
